Sampled rows, rich in hits. Any-hit rate of the full collection: about 4.2%.
esBAF inh – Bmi1 luciferase reporter increase in mESCs, primary screen, esBAF inhibitor project, mouse ES cells, Bmi1 luciferase knock-in, single point; AID 602393, 2012; 24 h; 100% = twice the neutral-well signal; reporter increase, % at 12.5 µM; 350,000 compounds, 2% hits; in the data active means activation above about 40%; inconclusive means no clear call, values can overlap the other calls;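 further: 0% = median of the plate's neutral control wells and 100% = double that signal; a rise in the Bmi1 reporter signal indicates esBAF inhibition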
Wnt bcat act – Wnt/beta-catenin pathway activators, primary screen, cell-based, plate reader, single point; AID 743398, 2014; Wnt/beta-catenin reporter cell assay, activator; activation, % at 9.35 µM; 300,000 compounds, 1.2% hits; in the data active means activation above about 30%, passing the limit was not always enough; inconclusive means no clear call, values can overlap the other calls;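 further: 0% = neutral control wells and 100% = positive control wells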
AHR act – AHR activators, primary screen, cell-based, luminescence, luciferase reporter, human. Aryl hydrocarbon receptor (Homo sapiens), P35869. AHR-responsive luciferase reporter cells. activation, % at 5 µM. 320,000 compounds, 2.5% hits; in the data active means activation above about 47%;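 further: 0% = vehicle wells and 100% = reference agonist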
Target sequence (P35869 whole entry, looked up): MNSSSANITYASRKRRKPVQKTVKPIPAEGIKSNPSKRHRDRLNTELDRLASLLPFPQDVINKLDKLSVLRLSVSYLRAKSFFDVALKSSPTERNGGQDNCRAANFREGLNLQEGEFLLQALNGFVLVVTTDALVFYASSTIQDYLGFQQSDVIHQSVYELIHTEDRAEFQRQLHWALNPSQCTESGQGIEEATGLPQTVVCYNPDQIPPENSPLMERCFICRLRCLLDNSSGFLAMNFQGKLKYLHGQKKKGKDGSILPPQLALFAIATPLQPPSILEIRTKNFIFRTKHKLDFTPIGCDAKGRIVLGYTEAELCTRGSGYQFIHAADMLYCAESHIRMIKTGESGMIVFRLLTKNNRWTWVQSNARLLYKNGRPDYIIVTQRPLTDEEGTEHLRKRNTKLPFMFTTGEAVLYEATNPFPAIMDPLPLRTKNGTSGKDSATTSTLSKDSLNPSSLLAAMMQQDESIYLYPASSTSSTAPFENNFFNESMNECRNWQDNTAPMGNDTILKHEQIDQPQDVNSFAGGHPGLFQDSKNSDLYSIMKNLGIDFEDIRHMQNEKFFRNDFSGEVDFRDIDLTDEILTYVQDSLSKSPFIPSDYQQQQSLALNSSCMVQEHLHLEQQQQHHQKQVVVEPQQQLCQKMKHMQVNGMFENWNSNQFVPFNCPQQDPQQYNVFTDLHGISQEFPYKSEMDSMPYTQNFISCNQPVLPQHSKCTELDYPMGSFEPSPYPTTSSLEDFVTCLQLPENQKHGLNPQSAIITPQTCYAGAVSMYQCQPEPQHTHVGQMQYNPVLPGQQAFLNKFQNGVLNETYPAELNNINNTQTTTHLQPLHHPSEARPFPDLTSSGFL
MITF TRPM1 HTS – activators of MITF-driven TRPM1 promoter reporter, primary screen, cell-based, SK-MEL-5, luciferase, single point. SK-MEL-5 TRPM1-promoter luciferase, 24 h; % of positive control, neutral wells = 0. activation, % at 12.5 µM. 300,000 compounds, 0.75% hits. AID 588334, 2011;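 active means mean activation of at least 80% with every replicate also reaching 80%; inconclusive means mean reaches 80% but some replicate falls short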;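 further: 0% = neutral control wells and 100% = parthenolide positive control wells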
FXN GAA850 act – FXN promoter activators, primary screen, cell-based, luciferase luminescence, HEK293 lucGAA850; activation, % at 6 µM; HEK293 lucGAA850 FXN promoter luciferase reporter, 24 h; percent of 10 µM SAHA response; AID 540364, 2011; 360,000 compounds, 0.56% hits;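 active means activation above the average of all compounds screened plus 3 SD, cutoff fixed separately per campaign, cut at about 7.5% in these data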;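 further: 0% = DMSO wells and 100% = 10 µM SAHA wells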
Active calls of the source: *; ? = inconclusive; · = no result shown.

SMILES | esBAF inh | Wnt bcat act | AHR act | MITF TRPM1 HTS | FXN GAA850 act
Cn1c(=NN=Cc2ccccc2OCCO)sc2ccccc21 | 56* | 43* | · | · | 5
COc1ccc(CN2C[C@H](O)COC[C@H]3O[C@H](CC(=O)NCc4ccccc4Cl)CC[C@@H]32)cc1 | -1 | · | · | · | ·
C/C(=N\NC(=O)c1ccccc1)c1ccccc1F | 20 | 57* | 6 | 47 | 5
O=C(NNC(=O)c1cccc2ccccc12)c1ccc(Cl)cc1Cl | 61* | -6 | · | 18 | 1
Cc1cc(C)nc(-n2nc(C)c(C3(O)C(=O)Nc4ccccc43)c2N)n1 (configuration not stated) | 15 | · | 56* | 0 | 0
O=C(C[C@H]1CC[C@H]2[C@@H](COC[C@H](O)CN2Cc2cc(F)cc(F)c2)O1)NC1CCC1 | -1 | · | · | · | ·
COc1ccc(N=Cc2nc(-c3ccccc3)oc2OC(=O)c2ccccc2)cc1 | · | 54* | 24 | -11 | 5
C[C@@H]1CCCCO[C@@H](CN(C)S(=O)(=O)c2cccs2)[C@H](C)CN([C@H](C)CO)C(=O)c2cc(N(C)C)ccc2O1 | 1 | · | · | · | ·
Clc1ccc(-c2nc3ccccc3[nH]2)cn1 | 50* | 0 | 35 | 57 | 2
O=C(O)c1ccc(CSc2nnnn2-c2ccc(F)cc2)cc1 | · | 3 | -1 | 4 | 2
CCN(CC)Cc1c(O)ccc2c(=O)c(-c3ccc4c(c3)OCCO4)coc12 | 4 | · | -3 | 6 | -3
CCCc1cc(C(=O)Nc2nccs2)cs1 | 19 | · | 4 | 95* | 3
CN(C)C(=O)C[C@@H]1C[C@@H]2c3cc(NC(=O)NC4CCCC4)ccc3O[C@@H]2[C@H](CO)O1 | -6 | · | · | · | ·
Cc1nc(C#N)c(N/N=C/c2cccc(Cl)c2)o1 | 93* | 28 | 21 | 72 | 2
C[C@H](CO)N1C[C@H](C)[C@H](CN(C)CC2CC2)Oc2cc(C#Cc3ccccc3F)ccc2S1(=O)=O | -7 | · | · | · | ·
O=c1c2ccccc2oc2cc(-c3ccc(CN4CCOCC4)cc3)ccc12 | 77* | ? | -7 | ? | 2
Cc1ccc(S(=O)(=O)NCC[C@@H]2CC[C@H](NC(=O)C3CCOCC3)[C@@H](CO)O2)cc1 | -2 | · | · | · | ·
O=C(/C=C/c1cccs1)NCc1cccs1 | · | 43* | 1 | · | 4
COCC(=O)N(C)C[C@H]1Oc2ncc(-c3ccc(C)cc3)cc2C(=O)N([C@H](C)CO)C[C@@H]1C | 5 | · | · | · | ·
CC(C)NC(=O)N(C)C[C@@H]1Oc2ccc(NC(=O)Cc3ccccc3)cc2CC(=O)N([C@@H](C)CO)C[C@H]1C | -3 | · | · | · | ·
C[C@@H]1CN([C@@H](C)CO)C(=O)Cc2cc(NC(=O)C3CC3)ccc2O[C@@H]1CN(C)C(=O)Nc1ccc(C(F)(F)F)cc1 | -2 | · | · | · | ·
COc1cccc(Nc2nc(C(N)COCc3ccccc3)cs2)n1 (configuration not stated) | -3 | -3 | · | · | 4
C[C@H]1CCCCO[C@@H](CN(C)Cc2ccncc2)[C@@H](C)CN([C@@H](C)CO)C(=O)c2cc(NC(=O)c3ccccc3)ccc2O1 | -4 | · | · | · | ·
Cc1cc(N)n2ncc(-c3ccc(Cl)cc3)c2n1 | · | · | 69* | 39 | 3
N#C/C(=C/Nc1ccccc1)c1ccsc1 | 12 | · | 7 | 18 | 5
SMILES | esBAF inh | Wnt bcat act | AHR act | MITF TRPM1 HTS | FXN GAA850 act
CCOC(=O)c1cnn(-c2ccccc2)c1NC(=O)CN1CCCCC1 | -5 | 41* | -1 | · | 0
O=C(C[C@H]1C[C@H]2c3cc(NS(=O)(=O)c4ccc(F)cc4)ccc3O[C@H]2[C@@H](CO)O1)NCc1cccc(F)c1 | 9 | · | · | · | ·
O=S(=O)(c1ccc(Cl)cc1)N1CCN(Cc2ccc(O)c3ncccc23)CC1 | · | 36* | 0 | -64 | -5
COc1ccc(NC(=O)N(C)C[C@@H]2OCCCC[C@@H](C)Oc3ccc(NC(=O)Nc4ccc(F)cc4)cc3C(=O)N([C@@H](C)CO)C[C@H]2C)cc1 | 5 | · | · | · | ·
CC(=O)c1cccc(NC(=O)c2ccc(N(C)S(=O)(=O)c3ccc(C)cc3)cc2)c1 | -1 | -3 | 48* | -8 | 1
Cc1ccc(C)c(NCC(O)c2ccccc2)c1 (configuration not stated) | -2 | 0 | 52* | -2 | -1
CN(C)c1ncnc2c1ncn2-c1ccccc1 | 59* | 4 | · | 26 | 7
O=C(Oc1ccc(Br)cc1C(=O)/C=C/c1ccccc1F)c1ccco1 | -41 | -2 | 56* | -17 | 6
Cc1ccc(C)c(OCc2cc(C(=O)N3CC[C@H](O)C3)no2)c1 | 47* | 37* | 13 | 132* | 4
CCOC(=O)c1c(C)[nH]c(N=Nc2ccc(OC)cc2)c1C | · | 54* | -8 | 129* | 6
COc1ccccc1-c1cnc2c(c1)C(=O)N([C@@H](C)CO)C[C@@H](C)[C@@H](CN(C)C(=O)c1ccncc1)O2 | -1 | · | · | · | ·
CS(=O)(=O)c1cnc2c(-c3ccc(F)cc3)cnn2c1N | -2 | · | -6 | 76 | 7
CS(=O)(=O)Nc1cccc(NC(=O)c2ccc(-c3ccc(F)c(F)c3)c3ccoc23)c1 | 6 | 5 | · | · | -2
C[C@@H]1CCCCO[C@H](CN(C)Cc2ccc(C(F)(F)F)cc2)[C@@H](C)CN([C@@H](C)CO)C(=O)c2cc(NS(=O)(=O)c3ccc(F)cc3)ccc2O1 | 6 | · | · | · | ·
C=CCN(CC=C)C(=O)c1ccccc1NC(=O)c1ccccc1C | -2 | -1 | 56* | · | 0
Cc1ccnc(NC(=O)c2cnc(Cl)c(Cl)c2)c1 | 34 | 6 | 58* | 33 | 2
N/C(=N\OC(=O)Nc1ccc(Cl)cc1)c1ncc(C(F)(F)F)cc1Cl | 13 | · | 1 | 23 | 3
COC(=O)/C(=C\c1cc(OC)c(OC)c(OC)c1)c1nc2ccccc2[nH]1 | · | 0 | 2 | -4 | 0
CCC(=O)Nc1ccc2c(c1)C(=O)N(C)C[C@H](OC)[C@H](C)CN(C(=O)C1CC1)[C@@H](C)CO2 | -5 | · | · | · | ·
Oc1c(C(c2ccccn2)N2CCCCC2)cc(Cl)c2cccnc12 (configuration not stated) | · | 59* | 9 | -29 | -1
c1ccc2sc(-c3ccncc3)nc2c1 | · | 42* | 4 | 70 | 4
O=C(Nc1cc(-c2ccccc2)[nH]n1)c1ccccc1 | · | 43* | 4 | · | 1
COC(=O)c1ccc(COc2ccc(C)c(C)c2)o1 | 58* | 3 | 10 | ? | 4
COCc1ccc(C(=O)N(C)CC2CCCN(CCc3ccc(OC)cc3)C2)o1 (configuration not stated) | 50* | 17 | 6 | 63 | 3
O=[N+]([O-])c1ccc(C2=Nc3cc(Cl)ccc3OC2)cc1 | · | -1 | 67* | 5 | 4
O=C(CNC1CCCCC1)Nc1ccc([N+](=O)[O-])cc1C(=O)Nc1ccccc1F | -8 | -2 | 48* | -4 | -1
O=C1NC(=O)/C(=C/c2ccccn2)S1 | 45* | -3 | 1 | 7 | 1
O=c1nc2c(O)cccn2c2c1c(=O)[nH]c1ccccc12 | · | 0 | · | 0 | -1
CO[C@H]1CN(C)C(=O)c2cc(NC(=O)Nc3c(C)noc3C)ccc2OC[C@@H](C)NC[C@H]1C | 0 | · | · | · | ·
C[C@H]1CN([C@@H](C)CO)C(=O)c2cc(NC(=O)C3CC3)ccc2O[C@@H]1CN(C)Cc1ccc2c(c1)OCO2 | 0 | · | · | · | ·

High-throughput results (PubChem)
